NPC1 prom act: activates the NPC1 promoter; Huh7 NPC1 promoter luciferase reporter, 24 h; Potency, µM (highest dose often 9.22 µM), actives largely listed as activators; actives 2.4% (n = 320,000); AID 485313; also: nearly all actives have a fitted effect of over 60% in size
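Stable NPC1-promoter luciferase Huh7 line; cpd (DMSO) 24 h, 37 °C, 5% CO2; Amplite luciferase reagent 10 min RT; luminescence readout. qHTS format.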
ELG1 genotoxic: induces genotoxicity in HEK293T cells with luciferase-tagged ELG1; HEK293T ELG1-luciferase reporter, luminescence, 16 h; Potency, µM (doses to about 46 µM), usual class: activators; actives 1.3% (n = 330,000); AID 504466; also: nearly all actives have a fitted effect of over 60% in size
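Luminescence read-out: rising ELG1-luciferase signal, reflecting elevated ELG1 protein under genetic stress, flags genotoxic compounds. Cells were treated for 16 hr at 37 °C before ONE-Glo detection.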
FLuc counter: firefly luciferase modulation, counter-screen for miR-21 project. P08659. purified FLuc, Km substrates, luminescence inhibition. Potency, µM (highest dose often 57.5 µM), most hits filed as inhibitors. actives 6.9% (n = 360,000); also: nearly all actives have a fitted effect of over 55% in size
Target sequence (P08659 whole entry, looked up): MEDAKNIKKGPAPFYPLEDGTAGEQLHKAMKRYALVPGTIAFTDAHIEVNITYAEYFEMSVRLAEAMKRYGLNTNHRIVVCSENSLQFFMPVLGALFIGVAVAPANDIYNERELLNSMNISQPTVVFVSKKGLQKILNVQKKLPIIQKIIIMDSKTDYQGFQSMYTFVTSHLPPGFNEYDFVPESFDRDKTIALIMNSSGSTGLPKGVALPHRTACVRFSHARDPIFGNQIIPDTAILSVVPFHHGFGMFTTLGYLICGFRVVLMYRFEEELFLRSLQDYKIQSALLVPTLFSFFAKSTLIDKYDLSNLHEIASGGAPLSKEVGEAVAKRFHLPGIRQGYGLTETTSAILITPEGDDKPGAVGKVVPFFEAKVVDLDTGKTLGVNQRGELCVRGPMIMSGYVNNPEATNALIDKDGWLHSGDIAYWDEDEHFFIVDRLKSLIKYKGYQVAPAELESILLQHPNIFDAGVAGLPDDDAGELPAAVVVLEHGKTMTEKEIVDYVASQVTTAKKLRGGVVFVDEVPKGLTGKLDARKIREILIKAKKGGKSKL
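Purified P. pyralis luciferase, 10 nM final, with Km-level 10 uM D-luciferin and 10 uM ATP in 50 mM Tris acetate pH 7.5, 10 mM Mg acetate, 0.01% Tween-20, 0.05% BSA; 6-point qHTS titration about 60 µM downward; luminescence read.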
SMN2 splice up: increases expression of the SMN2 splice variant; HEK293 SMN2-luciferase splicing reporter, luminescence, 30-36 h; Potency, µM (series often up to 46.1 µM), most hits filed as activators; actives 2.8% (n = 210,000); AID 1458; also: nearly all actives have a fitted effect of over 55% in size
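qHTS luciferase splicing reporter: luminescence rises when SMN2 exon 7 is included in transfected HEK293 cells. Compound exposure lasted 30-36 h at 37C, with 4.5 mM final sodium butyrate as control, followed by a ONE-Glo read.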
KinaseGlo FLuc: counter-screen: inhibitors of Kinase-Glo firefly luciferase; Q27757; Kinase-Glo luciferase, ATP luminescence, 8 min; Potency, µM (doses to about 38.3 µM), usual class: inhibitors; actives 0.28% (n = 200,000); also: nearly all actives have a fitted effect of over 60% in size
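Luminescence was the read-out, taken after 8-minute incubation at ambient temperature. Luciferase turned over luciferin with 10 uM ATP in imidazole pH 7.2 buffer containing KCl, MgCl2, Tween 20 and BSA.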
Rab9 promoter act: activators of Rab9 promoter; Huh7 Rab9 promoter-luciferase reporter, luminescence, 24 h; Potency, µM (doses to about 9.22 µM), actives largely listed as activators; actives 2.8% (n = 320,000); AID 485297; also: nearly all actives have a fitted effect of over 60% in size
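Huh7 cells stably carrying Rab9 promoter–luciferase reporter, plated 1500 cells/well, compound added after 2 h and incubated 24 h at 37 °C; luciferase luminescence then read after 10 min with detection reagent.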
Each line names hits and unclear results; the compound was inactive in the other large screens. An excerpt weighted towards active compounds, which were near 7.3% of everything screened. Calls follow the shape of the dose curve; as a rule, active = well fitted curve in the direction sought with a large enough effect; inconclusive = small, poorly fitted or top-dose-only effect, or another doubt; inactive = no such curve, though single readings can be large; an effect the other way counts as inactive or inconclusive.

Cc1noc(NS(=O)(=O)c2ccc(N/C=C\C(=O)c3ccccc3)cc2)c1C	FLuc counter inconclusive
CC(=O)c1c(C(C)=O)c(C)n(-c2ccc(O)cc2)c1C	none (no result: NPC1 prom act, ELG1 genotoxic, Rab9 promoter act)
CCOc1ccc2nc(N(CCN(C)C)C(=O)c3cc4ccccc4cc3OC)sc2c1	none (no result: SMN2 splice up, KinaseGlo FLuc)
O=C(CN1C(=O)C(=O)N(Cc2ccccc2)C1=O)c1ccc[nH]1	FLuc counter inconclusive, Rab9 promoter act inconclusive (no result: SMN2 splice up, KinaseGlo FLuc)
CC1=NN(c2ccccc2)C(=O)C1N=Nc1ccc(C)cc1 (stereo not drawn)	none
O=C(O)CCC(=O)Nc1cccc(C(=O)Nc2cccc(Cl)c2)c1	FLuc counter inconclusive
O=C(Nc1ccc(Cl)cc1)N1CCC(c2ccccc2)C1 (stereo not drawn)	NPC1 prom act 1.58µM, ELG1 genotoxic inconclusive, FLuc counter 3.79µM, SMN2 splice up 12.6µM, Rab9 promoter act 1.12µM
CCn1ncc(/C=N/NC(=O)c2ccc3c(c2)OCO3)c1C	FLuc counter 17µM
Cc1ccc2c(c1)C(c1ccncc1)=NNC(c1ccc(F)cc1)=N2	none
Oc1oc(C=Nc2ccc(F)cc2F)c2ccccc12	none
CN1C(=O)S/C(=C/c2cccnc2)C1=O	none
CC1CCN(C(=O)COC(=O)c2ccc3c(c2)OCO3)CC1	NPC1 prom act inconclusive, ELG1 genotoxic inconclusive, FLuc counter 17µM, Rab9 promoter act 3.5µM
N#C/C(=C/c1ccc(N2CCCCC2)o1)C(=O)Nc1ccc(Cl)cc1	NPC1 prom act 2µM, ELG1 genotoxic 2.3µM, FLuc counter 0.6µM, SMN2 splice up 3.2µM, Rab9 promoter act 2.2µM
CCc1cc(C=NC2CCCCC2)c(O)s1	NPC1 prom act inconclusive, FLuc counter inconclusive, Rab9 promoter act 3.55µM
COc1ccc(C(CCNCc2ccc(OC(C)C)cc2)c2ccccc2OC)cc1 (stereo not drawn)	none (no result: SMN2 splice up, KinaseGlo FLuc)
CCOC(=O)NC(=O)CSc1nc(C)cc(C(F)(F)F)c1C#N	none
Cc1cc(NC(=O)CSCCc2ccncc2)no1	none
C=Cn1c(C(=O)O)ccc1-c1ccc(CC)cc1	FLuc counter 21µM (no result: SMN2 splice up, KinaseGlo FLuc)
O=C(Nc1ccc2c(c1)oc1ccccc12)C1CC1	NPC1 prom act 4µM, ELG1 genotoxic inconclusive, FLuc counter 5.4µM, SMN2 splice up inconclusive, Rab9 promoter act 2.5µM
COc1ccc(Cn2c(C(=O)O)c(CNCCc3ccco3)c3ccc(OC)cc32)cc1	none (no result: NPC1 prom act, ELG1 genotoxic, SMN2 splice up, KinaseGlo FLuc, Rab9 promoter act)
COc1ccc(-c2nn(-c3ccccc3)cc2C(=O)Nc2ccccc2OC)cc1	none (no result: NPC1 prom act, ELG1 genotoxic, KinaseGlo FLuc, Rab9 promoter act)
COc1ccc(-c2cn3nc(N4CCC(C(=O)Nc5cccc(Cl)c5)CC4)sc3n2)cc1	none (no result: NPC1 prom act, ELG1 genotoxic, SMN2 splice up, KinaseGlo FLuc, Rab9 promoter act)
CCOC(=O)c1cnc(SCCc2ccccc2)nc1N	NPC1 prom act 3.2µM, ELG1 genotoxic inconclusive, FLuc counter 3µM, SMN2 splice up 13µM, Rab9 promoter act 1.6µM
O=C(Nc1ccc2c(c1)OCO2)c1cnccn1	NPC1 prom act 3.5µM, FLuc counter inconclusive, SMN2 splice up 11µM, Rab9 promoter act 2.5µM
COc1ccc(C=C2c3ccccc3C(=O)c3ccccc32)c(OC)c1	ELG1 genotoxic inconclusive (no result: SMN2 splice up, KinaseGlo FLuc)
Cc1cc(Nc2ccc(Cl)cc2)nc(N)n1	NPC1 prom act inconclusive, ELG1 genotoxic inconclusive, FLuc counter 19µM, Rab9 promoter act inconclusive
CCn1c(C)cc(C(=O)COC(=O)c2cccnc2SC)c1C	ELG1 genotoxic 2.3µM (no result: NPC1 prom act, FLuc counter, SMN2 splice up, KinaseGlo FLuc, Rab9 promoter act)
O=[N+]([O-])c1nn(-c2ccc3c(c2)OCCO3)n(O)c1=NCc1ccc(F)cc1Cl	NPC1 prom act inconclusive, ELG1 genotoxic inconclusive, FLuc counter inconclusive, SMN2 splice up 3.5µM, Rab9 promoter act 2.8µM
Cc1cccn2c1nc(=S)n2C(=O)c1ccco1	NPC1 prom act inconclusive, ELG1 genotoxic inconclusive, FLuc counter 0.675µM, SMN2 splice up inconclusive, KinaseGlo FLuc inconclusive, Rab9 promoter act 1.41µM
C[C@@H]1CN([C@@H](C)CO)C(=O)c2cccc(NC(=O)Nc3ccccc3)c2O[C@H]1CN(C)C(=O)Nc1cccc2ccccc12	none (no result: NPC1 prom act, FLuc counter, SMN2 splice up, KinaseGlo FLuc, Rab9 promoter act)
Cc1ccc(NC(=O)c2oc3ccccc3c2NC(=O)c2ccc3c(c2)OCO3)cc1	FLuc counter 6.75µM
CN(C)C=Nc1ccc2nc3c(cc2c1)[nH]c1ccccc13	NPC1 prom act 1.26µM, ELG1 genotoxic inconclusive, FLuc counter 1.35µM, Rab9 promoter act 1.41µM (no result: SMN2 splice up, KinaseGlo FLuc)
Cc1ccc(NC(=O)Cc2c(O)c3ccccc3[nH]c2=O)c(C)c1	FLuc counter 16.9µM (no result: SMN2 splice up, KinaseGlo FLuc)
CN(C(=O)COC(=O)c1cc([N+](=O)[O-])ccc1Sc1ccccc1)C1CCS(=O)(=O)C1 (stereo not drawn)	none

Screens deposited in PubChem by National Center for Advancing Translational Sciences (NCATS).
